Inconclusive results are not listed. A call without a number means that no potency is given here. Values without a mark were called inactive. Active and inactive are the calls of the source. Calls follow the shape of the dose curve; as a rule, active = well fitted cell-killing curve with a large enough effect in the repeat runs; inconclusive = weak or mixed curves, or effect the other way; inactive = no such curve, though single readings can be large or run the other way.

This assay is described as follows: Caspase-3/7 induction in CHO-K1 cells by small molecules, qHTS cell viability counter screen (AID 1346979). Also: nearly all actives have a fitted effect of over 35% in size. The settings on record: CellTiter-Fluor fluorescence, 17 h; series mostly up to 92.4 µM. An excerpt:
National Center for Advancing Translational Sciences [NCATS]
NIH Chemical Genomics Center [NCGC]
U.S. Environmental Protection Agency [EPA]
National Institutes of Environmental Health Sciences [NIEHS]
National Toxicology Program [NTP]
U.S. Food and Drug Administration [FDA]
Apoptosis is a process of programmed cell death and plays a central role in the development of multicellular organisms. It is a highly regulated process and induces cell death by activating caspases, which are the members of cysteine aspartic acid-specific protease (caspase) family. Caspases involved in apoptosis are classified by their mechanism of action as initiator caspases (caspase-2, -8, -9 and -10) and executioner caspases (caspase-3, -6, and -7). Inhibition of apoptosis results in number of cancers, autoimmune diseases, inflammatory diseases and viral infection. To identify small molecule compounds that induce apoptosis, a homogeneous, luminescent Caspase-Glo 3/7 assay was used. Wild type CHO-K1 cells were used to screen Tox21 libraries for identifying caspase-3/7 activity inducers. Also cytotoxicity of the compounds was tested in parallel by measuring the cell viability using CellTiter-Fluor assay system in the same wells.
Tox21 Assay Protocol Summary:
CHO-K1 cells were dispensed at 1,500 per well in 5uL of culture medium into white solid bottom 1536-well plates (Corning Life Sciences, Corning, NY) using a Multidrop Combi (Thermo Scientific, Waltham, MA) dispenser. The assay plates were incubated at 37 C and 5% CO2 for 5hr, and then 23nL of compounds dissolved in DMSO and positive control were transferred using a Pintool station (Wako, San Diego, CA). The assay plates were incubated at 37C and 5% CO2 for 17hr. For cytotoxicity read, after 16hr incubation at 37C, 1uL CellTiter-Fluor reagent (Promega Corporation, Madison, WI) was added to each well of the assay plates using Flying Reagent Dispenser (FRD, Aurora Discovery, San Diego, CA). After 1hr incubation at 37C and 5% CO2, the fluorescence signal was quantified using a ViewLux plate reader (PerkinElmer, Shelton, CT).
For orientation: Quantitative high-throughput screening tests each substance at several concentrations.
Turning to `O=C[O][Al]([O]C=O)[O]C=O`, the Potency result was “inactive”.

As to `CCCCOC(=O)C(C)O` (stereo not given), the Potency result was “inactive”.

On to `CSc1cnccn1`, for which the Potency entry was “inactive”.

As for `c1ccc2cnccc2c1`, the Potency result was “inactive”.

With `CC(Oc1cc(Cl)ccc1Cl)C(=O)O` (stereo not given), the Potency entry is “inactive”.

Consider `COS(=O)(=O)O`, for which the Potency result is “inactive”.

As for `CC1=C(C(=O)O)N2C(=O)[C@@H](NC(=O)[C@H](N)c3ccccc3)[C@H]2SC1`, the Potency entry is “inactive”.

Turning to `CCCC(=O)Nc1ccc(OCC(O)CNC(C)C)c(C(C)=O)c1` (stereo not given), the Potency entry was “inactive”.

On to `O=C(O)CONC(=O)c1ccccc1`, for which the Potency entry was “inactive”.

Consider `CCOCCOCC`, for which the Potency entry was “inactive”.

On to `CN(C)C(C)(C)CO`, for which the Potency result is “inactive”.

Regarding `CCC(C)C(C)=O` (stereo not given), the Potency entry was “inactive”.

As for `N[C@@H](CSCCCO)C(=O)O`, the activity change, negative = cytotoxicity is 1.3% [at 19 µM].

On to `C#CCN[C@@H]1CCc2ccccc21`, for which the Potency result was “inactive”.

`CC(=O)O[Si](C)(OC(C)=O)OC(C)=O`: the Potency result is “inactive”.

Consider `COP(=O)(O)OP(=O)(O)OC`, for which the Potency result was “inactive”.

For `COc1ccc2c(c1)c1c3n2CCN(C)C3=NCC1`, the Potency result was “inactive”.

For `CC(C)OC(=O)CCC(=O)OC(C)C`, the Potency entry was “inactive”.

For `Cc1ncc([N+](=O)[O-])n1CC(C)O` (stereo not given), the Potency entry was “inactive”.

As for `CCCCCc1cccc(=O)o1`, the Potency entry is “inactive”.

As to `CCn1cc(C(=O)O)c(=O)c2cnc(N3CCCC3)nc21`, the activity change, negative = cytotoxicity is 1.69% [at 8.39 µM].

As for `CC(=O)CCC1=C(C)CCCC1(C)C`, the Potency result was “inactive”.

Take `CCNC(=O)NCc1cccc(Cl)c1`: the Potency result is “inactive”.

On to `CC(C)(CO)C(O)C(=O)NCCCO` (stereo not given), for which the Potency result was “inactive”.

As to `COc1c2occc2c(OC)c2c(=O)cc(C)oc12`, the Potency result was “inactive”.

For the molecule `Nc1nc(-c2ccccc2)c(Br)c(=O)[nH]1`, the Potency result is “inactive”.

Take `CC(C)c1ccc(C=O)cc1`: the Potency result is “inactive”.

As to `C=CC(=O)CCCCC`, the Potency result was “inactive”.

On to `CCCC(=O)OCCC(C)CCC=C(C)C` (stereo not given), for which the Potency entry was “inactive”.

On to `C/C=C(\C)C(=O)OCCc1ccccc1`, for which the Potency result was “inactive”.

As for `COc1ccc(CCO)cc1`, the Potency result is “inactive”.

Turning to `CC(C)COC(=O)c1ccccc1`, the Potency entry was “inactive”.

On to `CC(C)NC(=O)c1ccc(C=O)cc1`, for which the Potency entry is “inactive”.

For `NCC1(Cc2noc(=O)[nH]2)CCCCC1`, the Potency entry is “inactive”.

Turning to `CC(C)C[C@@H]1[C@H](c2ccccc2)OC(=O)N1CCCN1CCCCCC1`, the Potency result was “inactive”.

As for `CC(S)C(C)S` (stereo not given), the Potency entry is “inactive”.

As for `Cc1ccc2c(c1)C(=O)c1ccccc1C2=O`, the Potency result was “inactive”.

`CN(C)CCCO[C@@H]1[C@H]2OC(C)(C)O[C@H]2O[C@@H]1C(O)CO` (stereo not given in full): the Potency result is “inactive”.

On to `C=CCCCC`, for which the Potency result is “inactive”.

For the molecule `O=C(Cn1ccnc1[N+](=O)[O-])NCc1ccccc1`, the Potency entry is “inactive”.

For the origin of these results see PubChem BioAssay (Tox21).
